# Read-outs that look alike come from different tables or passages of the source.
# Legend:
# Design in all cases: species or system human, MV4-11 + K-562 + COLO205 + SK-N-BE2 + OVCAR-8
# ATM = conditions: read-out: apparent Kd, n = 1
# AURKA = conditions: read-out: apparent Kd, n = 1
# BCR = conditions: read-out: apparent Kd, n = 1
# EPHA4 = conditions: read-out: apparent Kd, n = 1
# EPHA5 = conditions: read-out: apparent Kd, n = 1
# EPHB2 = conditions: read-out: apparent Kd, n = 1
# EPHB4 = conditions: read-out: apparent Kd, n = 1
# PRKACA = conditions: read-out: apparent Kd, n = 1
# PRKACB = conditions: read-out: apparent Kd, n = 1
# TNK1 = conditions: read-out: apparent Kd, n = 1
# CAMKK2 = conditions: read-out: apparent Kd, n = 1
# CHEK1 = conditions: read-out: apparent Kd, n = 1
# PRKAG2 = conditions: read-out: apparent Kd, n = 1
# RPS6KA4 = conditions: read-out: apparent Kd, n = 1
# MAPK9 = conditions: read-out: apparent Kd, n = 1
# STK4 = conditions: read-out: apparent Kd; compound concentrations:100 nM and 1000 nM (sheet 'Samples'); n = 1
# CSNK1D = conditions: read-out: apparent Kd, n = 1
# PIP4K2C = conditions: read-out: apparent Kd, n = 1
# MARK3 = conditions: read-out: apparent Kd, n = 1
# [1] = compound concentrations:100 nM and 1000 nM (sheet 'Samples')
smiles,measurement,setting,value
CN(c1ccc(NC(=O)Nc2cccc(Cl)c2)cc1)c1ccnc(N)n1.Cl [GW830707A],potency estimated from few doses,"ATM; compound concentrations: 100 nM and 1000 nM (sheet 'Samples'), CATDS: 7.3316367539925598E-2",4.81 nM
same,potency estimated from few doses,"AURKA; compound concentrations: 100 nM and 1000 nM (sheet 'Samples'), CATDS: 1.10158492855777E-2",1100 nM
same,potency estimated from few doses,"BCR; compound concentrations: 100 nM and 1000 nM (sheet 'Samples'), CATDS: 2.64796261985909E-2",26.5 nM
same,potency estimated from few doses,"EPHA4; compound concentrations: 100 nM and 1000 nM (sheet 'Samples'), CATDS: 2.6652421745355599E-2",26.2 nM
same,potency estimated from few doses,"EPHA5; compound concentrations: 100 nM and 1000 nM (sheet 'Samples'), CATDS: 2.89918726046417E-2",22 nM
same,potency estimated from few doses,"EPHB2; compound concentrations: 100 nM and 1000 nM (sheet 'Samples'), CATDS: 3.95108410825031E-2",12.4 nM
same,potency estimated from few doses,"EPHB4; compound concentrations: 100 nM and 1000 nM (sheet 'Samples'), CATDS: 6.0687941062208699E-2",6.3 nM
same,potency estimated from few doses,"PRKACA; compound concentrations: 100 nM and 1000 nM (sheet 'Samples'), CATDS: 2.4809932188679999E-2",30.7 nM
same,potency estimated from few doses,"PRKACB; compound concentrations: 100 nM and 1000 nM (sheet 'Samples'), CATDS: 1.9106655898432998E-2",60.7 nM
same,potency estimated from few doses,"TNK1; compound concentrations: 100 nM and 1000 nM (sheet 'Samples'), CATDS: 0.104039802479183",3.01 nM
Clc1cc(Cl)cc(Nc2ccnc(Nc3cc(Cl)cc(Cl)c3)n2)c1 [GSK175726A],potency estimated from few doses,"ATM; compound concentrations: 100 nM and 1000 nM (sheet 'Samples'), CATDS: 2.7134606068091E-2",77.5 nM
same,potency estimated from few doses,"AURKA; compound concentrations: 100 nM and 1000 nM (sheet 'Samples'), CATDS: 1.16998692507499E-2",470 nM
same,potency estimated from few doses,"BCR; compound concentrations: 100 nM and 1000 nM (sheet 'Samples'), CATDS: 1.5030836072921499E-2",242 nM
same,potency estimated from few doses,"CAMKK2; compound concentrations: 100 nM and 1000 nM (sheet 'Samples'), CATDS: 8.7749844490250094E-3",1420 nM
same,potency estimated from few doses,"CHEK1; compound concentrations: 100 nM and 1000 nM (sheet 'Samples'), CATDS: 9.2936135533363204E-3",1080 nM
same,potency estimated from few doses,"EPHA4; compound concentrations: 100 nM and 1000 nM (sheet 'Samples'), CATDS: 2.4571343446097599E-2",91.5 nM
same,potency estimated from few doses,"EPHA5; compound concentrations: 100 nM and 1000 nM (sheet 'Samples'), CATDS: 1.7966956970046102E-2",164 nM
same,potency estimated from few doses,"EPHB2; compound concentrations: 100 nM and 1000 nM (sheet 'Samples'), CATDS: 1.9895433949459099E-2",134 nM
same,potency estimated from few doses,"EPHB4; compound concentrations: 100 nM and 1000 nM (sheet 'Samples'), CATDS: 2.29851767560591E-2",103 nM
same,potency estimated from few doses,"PRKAG2; compound concentrations: 100 nM and 1000 nM (sheet 'Samples'), CATDS: 2.5465407694982199E-2",86.1 nM
same,potency estimated from few doses,"RPS6KA4; compound concentrations: 100 nM and 1000 nM (sheet 'Samples'), CATDS: 8.4689848583526291E-3",1720 nM
same,potency estimated from few doses,"TNK1; compound concentrations: 100 nM and 1000 nM (sheet 'Samples'), CATDS: 5.9656473094293803E-2",24.9 nM
CN1C[C@@H]2Cn3c(c(C4=C(c5cn(C)c6ccccc56)C(=O)NC4=O)c4ccccc43)C[C@H]2C1.Cl [RO0320234-001],potency estimated from few doses,ATM; [1],29.7 nM
same,potency estimated from few doses,AURKA; [1],368 nM
same,potency estimated from few doses,BCR; [1],57.1 nM
same,potency estimated from few doses,CAMKK2; [1],1430 nM
same,potency estimated from few doses,CHEK1; [1],1280 nM
same,potency estimated from few doses,EPHA4; [1],321 nM
same,potency estimated from few doses,EPHA5; [1],207 nM
same,potency estimated from few doses,EPHB2; [1],52.9 nM
same,potency estimated from few doses,EPHB4; [1],15.9 nM
same,potency estimated from few doses,RPS6KA4; [1],1630 nM
same,potency estimated from few doses,TNK1; [1],9.27 nM
CNC(=O)c1ccccc1Nc1nc(Nc2ccc(N3CCOCC3)cc2)ncc1Cl.Cl [GSK1576028A],potency estimated from few doses,AURKA; [1],11 nM
same,potency estimated from few doses,BCR; [1],781 nM
same,potency estimated from few doses,MAPK9; [1],220 nM
same,potency estimated from few doses,PRKAG2; [1],587 nM
same,potency estimated from few doses,RPS6KA4; [1],427 nM
same,potency estimated from few doses,STK4,675 nM
same,potency estimated from few doses,TNK1; [1],7.93 nM
Cc1ccc2c(-c3ccncc3)c(-c3ccc(F)cc3)nn2c1.Cl [GW461484A],potency estimated from few doses,ATM; [1],262 nM
same,potency estimated from few doses,BCR; [1],545 nM
same,potency estimated from few doses,CAMKK2; [1],1180 nM
same,potency estimated from few doses,CHEK1; [1],1870 nM
same,potency estimated from few doses,CSNK1D; [1],125 nM
same,potency estimated from few doses,EPHA4; [1],550 nM
same,potency estimated from few doses,EPHA5; [1],429 nM
same,potency estimated from few doses,EPHB2; [1],341 nM
same,potency estimated from few doses,EPHB4; [1],275 nM
same,potency estimated from few doses,PIP4K2C; [1],1560 nM
same,potency estimated from few doses,PRKACA; [1],1900 nM
same,potency estimated from few doses,PRKAG2; [1],417 nM
same,potency estimated from few doses,TNK1; [1],280 nM
NCCNS(=O)(=O)c1ccc(-c2ccnc3[nH]ccc23)cc1 [GSK977617A],potency estimated from few doses,ATM; [1],295 nM
same,potency estimated from few doses,BCR; [1],244 nM
same,potency estimated from few doses,CAMKK2; [1],1970 nM
same,potency estimated from few doses,CHEK1; [1],2250 nM
same,potency estimated from few doses,EPHA4; [1],287 nM
same,potency estimated from few doses,EPHA5; [1],267 nM
same,potency estimated from few doses,EPHB2; [1],189 nM
same,potency estimated from few doses,EPHB4; [1],171 nM
same,potency estimated from few doses,PRKACA; [1],361 nM
same,potency estimated from few doses,PRKACB; [1],571 nM
same,potency estimated from few doses,RPS6KA4; [1],588 nM
same,potency estimated from few doses,TNK1; [1],181 nM
Fc1ccc(-c2c(-c3ccncc3)[nH]c3cccnc23)cc1 [RO1153853-000],potency estimated from few doses,"CSNK1D; compound concentrations: 100 nM and 1000 nM (sheet 'Samples'), CATDS: 0.18196610661617901",99.4 nM
same,potency estimated from few doses,"MAPK9; compound concentrations: 100 nM and 1000 nM (sheet 'Samples'), CATDS: 7.2614011783570201E-2",541 nM
Cl.ON=C1CCc2cc(-c3nc(C4CCNCC4)[nH]c3-c3ccncc3)ccc21 [SB-614067-R],potency estimated from few doses,CSNK1D; [1],436 nM
CCn1c(-c2nonc2N)nc2c(C#CC(C)(C)O)nc(OCCN)cc21.CCn1c(-c2nonc2N)nc2c(C#CC(C)(C)O)nc(OCCN)cc21.Cl.Cl [GSK902056A],potency estimated from few doses,PRKACA; [1],1200 nM
same,potency estimated from few doses,PRKACB; [1],1000 nM
CCn1c(-c2nonc2N)nc2c(-c3ccccc3)ncc(OCCCN)c21.CCn1c(-c2nonc2N)nc2c(-c3ccccc3)ncc(OCCCN)c21.O=C(O)C(F)(F)F.O=C(O)C(F)(F)F [GSK260205A],potency estimated from few doses,"CSNK1D; compound concentrations: 100 nM and 1000 nM (sheet 'Samples'), CATDS: 4.20751700104477E-2",469 nM
same,potency estimated from few doses,"PRKACA; compound concentrations: 100 nM and 1000 nM (sheet 'Samples'), CATDS: 2.90938755589953E-2",1480 nM
same,potency estimated from few doses,"PRKACB; compound concentrations: 100 nM and 1000 nM (sheet 'Samples'), CATDS: 3.9372517693277299E-2",557 nM
Cl.Nc1c(C(=O)c2cccc(C#CCN3CCCCC3)c2)cnn1-c1ccc(F)cc1 [RO1154461-001],potency estimated from few doses,"ATM; compound concentrations: 100 nM and 1000 nM (sheet 'Samples'), CATDS: 2.8189903331148802E-2",161 nM
same,potency estimated from few doses,"AURKA; compound concentrations: 100 nM and 1000 nM (sheet 'Samples'), CATDS: 1.31144942702613E-2",784 nM
same,potency estimated from few doses,"BCR; compound concentrations: 100 nM and 1000 nM (sheet 'Samples'), CATDS: 1.8870015548456399E-2",336 nM
same,potency estimated from few doses,"CAMKK2; compound concentrations: 100 nM and 1000 nM (sheet 'Samples'), CATDS: 1.2329030932227101E-2",934 nM
same,potency estimated from few doses,"CHEK1; compound concentrations: 100 nM and 1000 nM (sheet 'Samples'), CATDS: 1.05759590598224E-2",1550 nM
same,potency estimated from few doses,"EPHA4; compound concentrations: 100 nM and 1000 nM (sheet 'Samples'), CATDS: 1.83423267934671E-2",356 nM
same,potency estimated from few doses,"EPHA5; compound concentrations: 100 nM and 1000 nM (sheet 'Samples'), CATDS: 2.15215497869925E-2",260 nM
same,potency estimated from few doses,"EPHB2; compound concentrations: 100 nM and 1000 nM (sheet 'Samples'), CATDS: 2.8724117835498601E-2",156 nM
same,potency estimated from few doses,"EPHB4; compound concentrations: 100 nM and 1000 nM (sheet 'Samples'), CATDS: 3.5435159362778398E-2",111 nM
same,potency estimated from few doses,"MARK3; compound concentrations: 100 nM and 1000 nM (sheet 'Samples'), CATDS: 9.8950713499473906E-3",2030 nM
same,potency estimated from few doses,"PIP4K2C; compound concentrations: 100 nM and 1000 nM (sheet 'Samples'), CATDS: 1.00291751764076E-2",1910 nM
same,potency estimated from few doses,"PRKACA; compound concentrations: 100 nM and 1000 nM (sheet 'Samples'), CATDS: 1.0779981289506101E-2",1440 nM
same,potency estimated from few doses,"PRKACB; compound concentrations: 100 nM and 1000 nM (sheet 'Samples'), CATDS: 1.14120731511483E-2",1190 nM
same,potency estimated from few doses,"TNK1; compound concentrations: 100 nM and 1000 nM (sheet 'Samples'), CATDS: 4.5946833879509097E-2",75.5 nM
CC(C)N1CCC(n2cnc(-c3ccc(F)cc3)c2-c2ccnc(N)n2)CC1 [SB-223132],potency estimated from few doses,AURKA; [1],931 nM
same,potency estimated from few doses,BCR; [1],660 nM
same,potency estimated from few doses,CAMKK2; [1],940 nM
same,potency estimated from few doses,CHEK1; [1],1740 nM
same,potency estimated from few doses,CSNK1D; [1],25.1 nM
same,potency estimated from few doses,EPHA4; [1],692 nM
same,potency estimated from few doses,EPHA5; [1],545 nM
same,potency estimated from few doses,EPHB2; [1],385 nM
same,potency estimated from few doses,EPHB4; [1],314 nM
same,potency estimated from few doses,MARK3; [1],1770 nM
same,potency estimated from few doses,PIP4K2C; [1],1200 nM
same,potency estimated from few doses,PRKACA; [1],1710 nM
same,potency estimated from few doses,PRKAG2; [1],1040 nM

# Reference: PMC11062922 (Nature Chemical Biology, 2023)
